Compounds without any hit were thinned out: in the full panel of roughly 79,000, 15% have a hit. A number with no mark means an inactive call. The source made the active and inactive calls. Cut-off read from the data, not from the text of the source: active = growth inhibition above about 70%; inactive = the rest.
Assays:
[1] = NCI Yeast Anticancer Drug Screen. Data for the rad50 strain (AID 155);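 note: 0% = growth of vehicle-only cultures of the same strain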; conditions: S. cerevisiae rad50 strain growth inhibition, hits give high values; at 50.0 µM unless noted
Procedure, shortened: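 Compounds were tested on a yeast strain with an engineered DNA damage repair alteration; the reported value is growth inhibition normalised to vehicle treatment.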

[2] = NCI Yeast Anticancer Drug Screen. Data for the mec2-1 strain (AID 157); conditions: S. cerevisiae mec2-1 strain, hits give high values; at 50.0 µM unless noted
Procedure, shortened: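 Growth inhibition is read against vehicle-treated controls after compound exposure of the mec2-1 yeast strain, which is defective in DNA damage repair or cell cycle control.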

[3] = NCI Yeast Anticancer Drug Screen. Data for the sgs1 mgt1 strain (AID 161);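 note: 0% = growth of cultures given vehicle only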; conditions: S. cerevisiae sgs1 mgt1 strain, hits give high values; at 50.0 µM unless noted
Procedure, shortened: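 Percent growth inhibition was derived by comparing compound-exposed mutant yeast with vehicle-exposed cultures. The strain carries alterations in DNA damage repair.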

[4] = NCI Yeast Anticancer Drug Screen. Data for the cln2 rad14 strain (AID 165);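 note: 0% = growth equal to vehicle treated cultures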; conditions: S. cerevisiae cln2 rad14 strain, hits give high values; at 50.0 µM unless noted
Procedure, shortened: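 Growth inhibition, relative to vehicle-treated controls, is the read-out. The test organism is a yeast strain with defined genetic alterations, cln2 rad14.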

[5] = NCI Yeast Anticancer Drug Screen. Data for the bub3 strain (AID 167); conditions: S. cerevisiae bub3 mutant strain, hits give high values; at 50.0 µM unless noted
Procedure, shortened: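 Growth of a checkpoint-deficient yeast mutant is measured after compound exposure. Values represent inhibition relative to vehicle.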

[6] = NCI Yeast Anticancer Drug Screen. Data for the mlh1 rad18 strain (AID 175); conditions: S. cerevisiae mlh1 rad18 strain growth inhibition, hits give high values; at 50.0 µM unless noted
Procedure, shortened: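 Cells of a genetically altered yeast strain, deficient in DNA damage repair, were treated with compound. Their growth was then compared with that of vehicle-treated cultures to give inhibition.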

| Structure (SMILES) | growth inhibition [1] | growth inhibition [2] [%] | growth inhibition [3] [%] | growth inhibition [4] [%] | growth inhibition [5] [%] | growth inhibition [6] [%] |
| --- | --- | --- | --- | --- | --- | --- |
| COc1ccccc1C(O)C(C)C (stereo not given) | -17.6% | -11.3 | 3.9 | -15.8 | -5.25 | -24.1 |
| CCO/C=C(\C)CC1([N+](=O)[O-])C(=O)c2ccccc2C1=O | 7.95% | -4.75 | 16.1 | -3.75 | 11.5 | 15.8 |
| O=C(O)CCc1[nH]c(I)nc1I | 17.1% | 14.3 | 5.3 | -0.7 | -7.45 | 29.5 |
| COCCN(CCOC)C(=O)Nc1ccc(Cl)cc1 | 4.6% | 5.5 | 10.4 | 4.5 | 0.8 | 9.75 |
| O=C1C2(c3ccccc3)CCC1(c1ccccc1)C(c1ccccc1)=C2c1ccccc1 | 40.1% | 26.9 | 7.25 | 23.9 | 3.05 | 37.5 |
| Cc1c(C)c(C(=O)Cc2ccccc2)c(C)c(C(=O)Cc2ccccc2)c1C | 19.6% | -1.8 | -15.3 | 12.3 | 5.55 | 0.65 |
| CCOC(=O)C(=O)C(NC(=O)Cc1ccccc1)C(=O)OCC (stereo not given) | 27.2% | -8.55 | 1.85 | -15.8 | -0.25 | 17.1 |
| O=C(NC12CC3CC(CC(C3)C1)C2)C(=O)c1c[nH]c2ccc(Cl)cc12 | -9.15% | -10.6 | -4.1 | 21.8 | 8.5 | -9.15 |
| O=C(CCc1ccccc1)On1nnc2ccccc2c1=O | -19.1% | -14.2 | -29.8 | 9.9 | -14.6 | -29.1 |
| COc1ccc2c(CSc3ncnc4nc[nH]c34)cc(=O)oc2c1 | 12.4% | 21.8 | 13.1 | -14.7 | 25.4 | 34.9 |
| CSC(N)=Nc1cccc2ccccc12 | -44.2% | -59 | -40.5 | -10.9 | -34.2 | -41 |
| CC1([N+](=O)[O-])COC(Cc2ccccc2)OC1 (stereo not given) | -7.7% | -4 | -16.9 | -17.3 | -18 | -5 |
| CC[N+](C)(CC)CCNC(=O)C(c1ccccc1)c1ccccc1 | 45.6% | -1.45 | 21.1 | 0.5 | 6.65 | 16.2 |
| CC(=O)OC1=C2OC(=O)C3(C2C=CC=C1)C1C=CC=CC13 (stereo not given) | -17.9% | 1.3 | 2.8 | -2.45 | -13.8 | -1.95 |
| Cc1c2noc1CCCCCCCCCCC2 | 18.9% | 20 | 3.6 | -4.15 | -13.7 | 17.9 |
| CC1=CC(C)C(C(=O)OCC(C)C)C(C(=O)OCC(C)C)C1 (stereo not given) | -13.2% | -6 | -5.1 | 1.45 | 23 | -22.4 |
| C=C1CC(C)(COc2ccc3ccc(=O)oc3c2)OC1=O (stereo not given) | 24.4% | 15.4 | 49 | 37.5 | 17.6 | 41 |
| CCCCN1C(=O)CC2[C@@H]3CCc4cc(OC(C)=O)ccc4C3CC[C@]2(C)C1=O (stereo not given in full) | 11.3% | 4.15 | 5.45 | 26.6 | -7.3 | -0.1 |
| O=C1OC(=O)c2c1nc1ccccc1c2-c1ccccc1 | -31.5% | -3.9 | 9.35 | 26 | -6.15 | 23.6 |
| CC1=C(C)CC2(CCCCC2=O)S(=O)C1 (stereo not given) | -34.8% | -28.8 | -9.85 | 11.1 | 15.8 | 2.55 |

| Structure (SMILES) | growth inhibition [1] | growth inhibition [2] [%] | growth inhibition [3] [%] | growth inhibition [4] [%] | growth inhibition [5] [%] | growth inhibition [6] [%] |
| --- | --- | --- | --- | --- | --- | --- |
| Cc1ccc(N[P+](c2ccccc2)(c2ccccc2)c2ccccc2)cc1.[Cl][Fe]([Cl])([Cl])[Cl] | 44.1% | 3 | 22.9 | -8.4 | 11.7 | 12.6 |
| O=C1NCCN1/N=C/c1ccc([N+](=O)[O-])o1 | 26.4% | 9.35 | 37.5 | -29.9 | 14.4 | 25.9 |
| CC1C2=C(CC(C)(C)CC2=O)NC2=C1C(=O)CC(C)(C)C2 | -7.3% | -26.1 | -8.55 | -9.85 | -7.4 | -3.4 |
| O=C1CCC(=O)N1C(c1ccccc1)c1ccccc1 | -10.4% | 6.95 | 5.85 | -30.9 | 20.9 | -6.2 |
| COc1cccc(Br)n1 | -4.15% | -17.1 | 6.95 | 15.1 | -8.85 | 26.9 |
| O=C(C/C(=N/O)c1ccccc1)c1ccccc1 | -14.7% | -4.65 | -8.5 | 15.4 | 5.35 | -1.8 |
| CC1CC(C)OC(c2ccccc2Cl)O1 (stereo not given) | 24.6% | 12.4 | 6.3 | -8.1 | 12.7 | 25 |
| O=c1c(O)c(-c2cc(O)c(O)c(O)c2)oc2cc(O)cc(O)c12 | 13.7% | -21.1 | 7.55 | 1.1 | 14.5 | -8.55 |
| O=[N+]([O-])c1ccc(S/N=C\c2ccccc2)c([N+](=O)[O-])c1 | -9.95% | 13.7 | 0.25 | 14.6 | 7.2 | 8.55 |
| CC(C)(C)CC(C)(C)c1ccc(O)c(CN2CCCCC2)c1 | 10.2% | 8.55 | 26.1 | -6.7 | 16.6 | 8.65 |
| C=CCC1(CN(C)C)CC/C(=C\c2ccc(Cl)cc2)C1=O (stereo not given) | 55.2% | 23.6 | 59.8 | 42.2 | 16.3 | 52.5 |
| CCOC(=S)SCC(=O)CSC(=S)OCC | 73.8% (active) | 12.1 | 21.7 | 9.7 | 50.2 | 2.15 |
| CN1c2ccccc2C2CCCCC21 (stereo not given) | 11.6% | 9.7 | 2.15 | -20.2 | 22.8 | 4.25 |
| CC1(C)OC(=O)C(Cc2ccccc2)(Cc2ccccc2)C(=O)O1 | 2.2% | -19.9 | -11.8 | 30.1 | -17.1 | -13.9 |
| COc1nc(NC2OC(CO)C(O)C(O)C2O)c(C(=O)CCl)c(=O)n1C (stereo not given) | 3.9% | 4.2 | -15.8 | -7.45 | -3.4 | 4.05 |
| CCC1CC(=O)c2ccccc2O1 (stereo not given) | 0.65% | 9.55 | -20.4 | -2.55 | 5.4 | 0.4 |
| Cc1ccc(C)n1-n1c(Cc2ccc(Cl)cc2)n[nH]c1=O | 8.5% | 3.05 | 16 | 8.05 | -4.4 | 13.1 |
| O=C1CN(c2cccc(C(F)(F)F)c2)C(=O)CN1/N=C/c1cccnc1 | -28.4% | -5.2 | 10.8 | -4.35 | 27.9 | -8.45 |
| CCC12C=CCN3CC[C@@]4(c5cc([C@@]6(C(=O)OC)C[C@@H]7CN(CCc8c6[nH]c6ccccc86)C[C@](O)(CC)C7)c(OC)cc5N(C)[C@H]4[C@@](O)(C(=O)NCCCCCCCCCCCC(=O)O)[C@@H]1O)C32 (stereo not given in full) | 19% | 19.8 | 21.6 | 5 | 25.3 | -17.6 |
| COc1ccc(/C=C(/NC(=O)c2ccccc2)C(=O)O)c(OC)c1 | -7.35% | -5.1 | 1.2 | -61.4 | -10.1 | -9.65 |

Source: PubChem BioAssay (NCI)
